PubChem BioAssay (NCI)
About 83,000 compounds went through this panel and 20% of them were active in at least one assay; those are over-represented in the sample as a whole.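 Single-concentration screen, 48 h exposure, 96-well plates. Endpoint: percent growth. Below 10 = active.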 Values without a mark were called inactive. The source made the active and inactive calls.

Tested on: MDA-MB-468 breast
Assay: NCI-60 one-dose screen, 48 h (100 = growth as untreated, 0 = no growth, -100 = all killed)
Conditions: 10 µM unless noted

Row | SMILES | growth
1 | COc1cc(NC(C)CN(CC(C)C)C(C)C)c2ncccc2c1 (stereo not given) | -15.4% (active)
2 | Cc1ccc(OCc2occc2C(=O)N2CCOCC2)cc1 | 103%
3 | N#CC(=S)Nc1ccc(Cl)c(Cl)c1 | -5.08% (active)
4 | CC1CCN(Cc2ccc(NC(=O)c3cc4ccc5cccnc5c4[nH]3)cc2)CC1 | 21%
5 | NC(N)=NS(=O)(=O)c1ccc(NC2=C(I)C(=O)c3ncccc3C2=O)cc1 | 94.1%
6 | C/C(=N\NC(=O)/C=C/CC(=O)O)c1nnn(-c2ccc([N+](=O)[O-])cc2)c1C | 99.8%
7 | O=C(Nc1ccccc1C(F)(F)F)C1=NCCCCN1 | 94.8%
8 | Cc1oc(-c2ccc(Cl)cc2)nc1/C=C/C(=O)c1ccccc1 | 95%
9 | O=C(c1ccc(/C=C/c2n[nH]c3ccccc23)cc1)N1CCNCC1 | 65.9%
10 | Nc1cccc2c(=S)c3ccccc3[nH]c12 | 86.1%
11 | C[C@@H]1CC[C@@H]2[C@@H]1[C@H](OC(=O)/C=C/c1ccccc1)[C@]1(c3ccccc3)C[C@@H](OC(=O)CO)[C@@]2(C)O1 | 87.5%
12 | CCN1C(=S)N(c2ccccc2)C2NC(=S)N(/N=C/C=C/c3ccccc3OC)C21 (stereo not given) | 6.55% (active)
13 | CC(=O)Cc1nsc(NC(=O)c2cc(-c3cc(Cl)cc(Cl)c3)oc2C)n1 | 97.6%
14 | N#CC1=C(N)Oc2c(ccc3ccccc23)C1c1ccccc1 (stereo not given) | 23.1%
15 | CCN1CCN(CC(=O)Nc2nc3ccc(NCc4ccc(F)cc4)cc3s2)CC1 | 86.1%
